Assay outcomes deposited in PubChem by National Center for Advancing Translational Sciences (NCATS).
TRHR enhancer: qHTS for Small Molecule Agonists and Allosteric Enhancers of Human TRH Receptor: Primary Screen for Enhancers. Thyrotropin-releasing hormone receptor (Homo sapiens), P34981. AID 493056, 2011. 360,000 tested, 0.66% active. enhancement, % at 2 µM. TRHR cells, fluo-8 calcium fluorescence, EC20 TRH enhancement; in the data active means enhancement above about 30%
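TRHR-expressing cells loaded with fluo-8 calcium dye were read kinetically (ex 480/em 530) during compound addition, then stimulated with an EC20 of TRH (10 nM final). Enhancement of the Gq-mediated intracellular calcium response was scored.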
TRHR agonist: qHTS for Small Molecule Agonists and Allosteric Enhancers of Human TRH Receptor: Primary Screen for Agonists. activation, % at 2 µM. TRHR cells, calcium flux fluo-8, FDSS agonist mode. Thyrotropin-releasing hormone receptor (Homo sapiens), P34981. 360,000 tested, 0.18% active
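TRHR-expressing cells, plated overnight in medium with 10% serum, were loaded with fluo-8 calcium dye at room temperature. After a 10 s baseline, library compound was pin-added and calcium release was recorded kinetically (ex 480/em 530) as agonist response.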
D1 agonist: Allosteric Agonists of the Human D1 Dopamine Receptor: qHTS. D(1A) dopamine receptor (Homo sapiens), P21728. HEK293 T-REx D1 cells, calcium flux, agonist mode. activation, % at 2 µM. 360,000 tested, 1% active. AID 504660, 2011
Target sequence (P21728 whole entry, looked up): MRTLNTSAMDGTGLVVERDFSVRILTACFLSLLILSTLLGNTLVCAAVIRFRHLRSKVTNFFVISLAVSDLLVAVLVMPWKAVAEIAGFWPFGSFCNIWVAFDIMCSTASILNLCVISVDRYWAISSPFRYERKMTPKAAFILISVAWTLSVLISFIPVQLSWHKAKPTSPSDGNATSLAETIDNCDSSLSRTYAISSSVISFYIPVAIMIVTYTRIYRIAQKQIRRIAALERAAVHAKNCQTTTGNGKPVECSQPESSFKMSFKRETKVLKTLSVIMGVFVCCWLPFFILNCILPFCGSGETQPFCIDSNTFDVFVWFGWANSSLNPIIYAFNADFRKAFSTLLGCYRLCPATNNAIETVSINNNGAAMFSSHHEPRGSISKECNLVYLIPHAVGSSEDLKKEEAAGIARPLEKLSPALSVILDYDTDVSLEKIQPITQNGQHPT
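Tetracycline-induced HEK293 TREx D1 cells, force-coupled to calcium signalling, were dye-loaded with a no-wash calcium kit. Compound was pin-added after a 10 s baseline. Fluorescence was read kinetically at 1 cycle/s for 180 s, with calcium rises flagged as agonism.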
D1 antag: Antagonist of Human D 1 Dopamine Receptor: qHTS; AID 504652, 2011; D(1A) dopamine receptor (Homo sapiens), P21728; activity change, negative = inhibition, % at 10 µM; HEK293 TREx D1 cells, calcium flux, dopamine EC80; stronger effect = lower value; 360,000 tested, 3.2% active; in the data active means activity change below about -30%
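Tetracycline-induced HEK293 Trex D1 cells, force-coupled to calcium, dye-loaded; compounds added and read 180 s, then EC80 dopamine added and calcium flux tracked kinetically another 180 s.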
D1 PAM: Potentiators of Human D1 Dopamine Receptor: qHTS; D(1A) dopamine receptor (Homo sapiens), P21728; HEK293 TREx D1 cells, calcium flux, dopamine EC20 potentiation; potentiation, % at 10 µM; 360,000 tested, 0.036% active; AID 504651, 2011; in the data active means potentiation above about 30%
Hits are given with their value; - = inactive; . = no result given. This is a sample that favours compounds with a hit; in the whole collection about 4.7% have one here. Unless noted, no stated cut-off is given here; in the data, active means activation above about 30%; inactive means the rest.

SMILES | TRHR enhancer | TRHR agonist | D1 agonist | D1 antag | D1 PAM
CC1CCCC(C)N1CC(O)Cn1c2ccccc2c2ccccc21 (centres undefined) | - | - | - | - | -
Cc1cc(C)n(C(=O)CCCCCCCC(=O)n2nc(C)cc2C)n1 | - | - | - | - | -
COc1cc(O)c(C(CCN2CCOCC2)c2ccc(N(C)C)cc2)c(OC)c1 (centres undefined) | - | - | - | - | -
CCN(CC(=O)Nc1c(F)cccc1F)C(=O)CNC(=O)c1ccc2c(c1)OCO2 | - | - | - | -33 | -
NC(=O)c1c(NC(=O)c2ccccc2Cl)sc2c1CCC2 | 35.7 | - | - | - | -
CCc1ccc(S(=O)(=O)c2nnn3c2nc(NC2CCCC2)c2sccc23)cc1 | - | - | - | -32 | -
CC(C)n1c(-c2ccc(N(C)C)cc2)nc2ccccc21 | - | - | - | -43 | -
O=C(CN1C2CCCC1CC(NC(=O)c1ccccc1)C2)Nc1ccccc1 (centres undefined) | 40 | - | - | -53 | -
COc1ccc(-n2nc(C(=O)NCC(=O)NCc3ccc(F)cc3)c3ccccc3c2=O)cc1 | - | - | - | - | -
O=C(N/N=C\c1cccc(OC(=O)c2ccco2)c1)c1ccc2c(c1)OCO2 | 33 | - | - | - | -
Cc1oc(-c2cccc(Cl)c2)nc1CS(=O)(=O)CC(=O)NCCN1CCCC1 | - | - | - | - | -
O=C(Nc1ccc(Br)cc1F)C1CCN(c2nc3ccccc3[nH]2)CC1 | - | - | - | - | -
CCOC(=O)Cc1csc(NC(=O)NC2(C(F)(F)F)Oc3ccc(Cl)cc3O2)n1 (centres undefined) | - | - | - | - | -
Cc1cc(C)c(NC(=O)CSc2ncc3c(n2)-c2cc(Cl)ccc2N(C)S3(=O)=O)c(C)c1 | - | - | - | - | -
Cc1[nH]c2ccccc2c1C(=O)CN1C(=O)C(=O)N(CCC2=CCCCC2)C1=O | - | - | - | -32 | -
O=C(Cn1nnc(-c2ccc(Cl)cc2)n1)NC1CC2CCC1C2 (centres undefined) | - | - | - | -33.5 | -
C=CCn1c(SCC(=O)N2CCCCCC2)nc2ccccc2c1=O | - | - | - | -32 | -
Cc1[nH]c(=O)nc(SCc2ccc(Cl)c(Cl)c2)c1C#N | - | - | - | - | -
O=C1c2cccc3c(O)ccc(c23)C(=O)N1Cc1ccccc1 | 40 | 154 | 366 | - | -
Cc1ccc(C)c(N2CCN(C(=S)NC3CCCCC3)CC2)c1 | - | - | - | - | -
CCOc1ccc(S(=O)(=O)Nc2ccc(C(=O)NCC3(N4CCCCC4)CCCCC3)cc2)cc1 | - | - | 54.1 | - | -
CCOC(=O)c1ccc(NC(=O)Cn2nc(SC)c(S(=O)(=O)c3ccc(Cl)cc3)c2N)cc1 | - | - | - | - | -
CCN(CC)CCNc1cc(C)c(C#N)c2nc3ccccc3n12 | - | - | - | - | -
NC(=O)CC(NC(=O)c1ccccc1)c1ccc(NCCOc2ccccc2)c([N+](=O)[O-])c1 (centres undefined) | - | - | - | -34.6 | -
CCC(C)NS(=O)(=O)c1ccc(NC(=O)C(Sc2ccccc2)c2ccccc2)cc1 (centres undefined) | - | - | - | - | -
SMILES | TRHR enhancer | TRHR agonist | D1 agonist | D1 antag | D1 PAM
Cc1c(CNC2CCCCC2)c(C(=O)O)c(C)n1Cc1ccccc1F | - | - | - | - | -
Cc1cc(C)c(NC(=O)Cn2c(=O)n(CCC(C)C)c(=O)c3cccnc32)c(C)c1 | - | - | - | - | -
Cc1c(Cl)c([N+](=O)[O-])nn1CCCC(=O)Nc1cccc(Cl)c1 | - | - | - | -32 | -
COc1cc(NC(=O)c2cccs2)c(OC)cc1NC(=O)Nc1ccc(F)cc1 | - | - | - | -45 | -
COc1ccccc1N1CCN(c2ccc(-c3nc(-c4ccccc4)no3)cc2[N+](=O)[O-])CC1 | - | - | - | - | -
O=S(=O)(Nc1cc(S(=O)(=O)N2CCCC2)ccc1O)c1ccc(Cl)s1 | - | - | - | - | -
FC(F)Oc1ccc(-c2csc(=Nc3cccnc3)n2CC2CCCO2)cc1 (centres undefined) | - | - | - | -31 | -
Cn1nnnc1SCC(=O)Nc1ccc(Oc2ccc(Cl)cc2)cc1 | - | - | - | -30 | -
COc1cc(C(=O)Nc2ccccc2SCc2cc(=O)n3nc(C)sc3n2)cc(OC)c1OC | - | - | - | -50 | -
CC1(C)CC(=O)C(C(c2ccco2)C2C(=O)CC(C)(C)CC2=O)C(=O)C1 | 39 | - | - | - | -
COc1ccc(NC(=O)CCC(=O)N/N=C/c2ccncc2)cc1 | - | - | - | -64 | -
O=S1(=O)C[C@@H](O)[C@@H](Nc2ccccc2)C1 | - | - | - | - | -
Cc1occc1C(=O)NNS(=O)(=O)c1ccc(Cl)cc1 | 37 | - | - | - | -
CC(C)CN1CCC(=O)N([C@H](CSc2ccc(Br)cc2)c2ccccc2)CC1 | - | - | - | -44 | -
Cc1ccc(NC(=O)CSc2nc(=O)n3cc(C)ccc3n2)c(C)c1 | - | - | - | -35 | -
Cc1onc(-c2ccccc2)c1C(=O)NC(=S)NNC(=O)c1ccc(O)cc1O | - | - | - | - | -
COc1ccc(-c2noc(CSc3nnc(-c4ccncc4)n3-c3ccc(C)cc3)n2)cc1OC | - | - | - | - | -
CC(NC(=O)Nc1ccc(F)cc1F)c1ccncc1 (centres undefined) | - | - | - | - | -
COc1ccc(OC)c(NC(=O)c2cn3c4c(ccc(Cl)c4c2=O)OC(C)C3)c1 (centres undefined) | - | - | - | - | -
CC(=O)Nc1cccc(-c2nc3ccccc3[nH]2)c1 | - | - | - | - | -
CN1Cc2c(N3CCOCC3)nc3sc(C(=O)c4ccc(Br)cc4)c(N)c3c2CC1(C)C | - | - | 34 | -49 | -
COc1ccc(Cn2c(NCC(C)C)nc3c2c(=O)n(C)c(=O)n3C)cc1 | - | - | - | -41 | -
NC(=O)COc1cccc2cccnc12 | - | - | - | -78.9 | -
Cc1ccc(C(c2c(O)cc(C)n(Cc3ccco3)c2=O)N2CCC(C)CC2)cc1 (centres undefined) | - | - | - | - | -
Cc1nn(-c2ccc(Br)cc2)c(=O)c2ccccc12 | - | - | - | - | -
Cc1cccc(-n2c(SCC(=O)N3CCCC3)nc3n[nH]c(C)c3c2=N)c1 | 40 | - | - | - | -
O=C(Nc1cccnc1)c1ccc(COc2ccccc2Br)cc1 | - | - | - | -69.3 | -
NC[C@H](Cc1ccccc1)NCCCCC1CCCCC1 | - | - | - | . | -
